# High-throughput results: PubChem, several laboratories
# MsrA act – bovine MsrA enzyme activators, primary screen, biochemical, absorbance, HTS. AID 602163, 2012. purified bovine MsrA, absorbance read-out. Methionine sulfoxide reductase A (Bos taurus). activation, % at 10.6 µM. actives 0.3% (n = 360,000); in the data active means activation above about 7.5%;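 further: 0% = vehicle and 100% = reference activator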
# NPR2 activator – human GC-B receptor activators, primary screen, HEK293 GC-B cells, cGMP TR-FRET, EC30 CNP. Atrial natriuretic peptide receptor 2 (Homo sapiens), P20594. 0% at EC30 CNP, 100% saturating CNP. activation, % at 10 µM. actives 0.11% (n = 370,000). AID 1920062, 2024;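 active means activation at 10 µM reaching about 35% in either raw or pattern-adjusted values, limit read from the data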
# Target sequence (P20594 whole entry, looked up): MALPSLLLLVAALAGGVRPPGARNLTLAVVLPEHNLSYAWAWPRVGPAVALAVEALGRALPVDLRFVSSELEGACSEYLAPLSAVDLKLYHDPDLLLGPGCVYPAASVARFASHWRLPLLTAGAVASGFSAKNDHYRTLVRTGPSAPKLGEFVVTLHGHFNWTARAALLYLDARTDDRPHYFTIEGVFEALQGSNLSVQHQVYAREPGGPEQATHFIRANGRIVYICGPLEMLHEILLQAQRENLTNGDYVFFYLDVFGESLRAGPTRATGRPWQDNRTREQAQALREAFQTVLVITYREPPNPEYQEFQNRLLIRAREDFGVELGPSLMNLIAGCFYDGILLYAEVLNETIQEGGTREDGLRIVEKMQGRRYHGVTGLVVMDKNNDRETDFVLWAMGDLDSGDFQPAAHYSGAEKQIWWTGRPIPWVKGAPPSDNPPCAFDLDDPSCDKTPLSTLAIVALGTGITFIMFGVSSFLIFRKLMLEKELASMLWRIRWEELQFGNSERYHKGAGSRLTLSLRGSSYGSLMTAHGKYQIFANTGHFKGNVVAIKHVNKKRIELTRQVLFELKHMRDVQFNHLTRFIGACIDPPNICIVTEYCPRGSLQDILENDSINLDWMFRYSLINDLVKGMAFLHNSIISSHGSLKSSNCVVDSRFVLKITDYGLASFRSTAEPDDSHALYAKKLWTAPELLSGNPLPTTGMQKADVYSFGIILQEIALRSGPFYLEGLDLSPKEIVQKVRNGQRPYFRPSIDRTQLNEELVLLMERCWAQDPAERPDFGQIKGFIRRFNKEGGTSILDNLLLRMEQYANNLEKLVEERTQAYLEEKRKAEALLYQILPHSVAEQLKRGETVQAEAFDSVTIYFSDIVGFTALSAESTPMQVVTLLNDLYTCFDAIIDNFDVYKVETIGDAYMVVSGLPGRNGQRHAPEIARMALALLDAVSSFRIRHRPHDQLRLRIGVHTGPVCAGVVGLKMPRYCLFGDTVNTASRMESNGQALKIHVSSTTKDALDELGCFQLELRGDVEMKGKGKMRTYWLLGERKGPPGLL
# GC-A act – GC-A stimulated cGMP production enhancers – HEK293 GC-A cells, cGMP TR-FRET, EC30 ANP, primary screen; 0% at EC30 ANP, 100% saturating ANP; Atrial natriuretic peptide receptor 1 (Homo sapiens), P16066; actives 0.14% (n = 370,000); activation, % at 10 µM; AID 1671463, 2021; in the data active means activation above about 40%
# MsrA inhibitor – bovine MsrA enzyme inhibitors, primary screen, biochemical, absorbance, HTS; AID 651718, 2012; purified bovine MsrA, absorbance read-out; inhibition, % at 15.5 µM; actives 0.75% (n = 360,000);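 further: 0% = vehicle wells with enzyme and 100% = reference inhibitor wells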
# MsrA inh confirm – bovine MsrA inhibitors, retest, confirmation, biochemical, absorbance, HTS | shares compounds with MsrA inhibitor | purified bovine MsrA, absorbance read-out | inhibition, % at 15.5 µM | actives 41% (n = 2,300) | AID 651822, 2012;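 further: coupled to thioredoxin reductase with NADPH and selenocystamine and DMSO as substrate; 0% = vehicle only and 100% = full effect of reference inhibitor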
# Numbers without * were called inactive; nt = no result shown; ! = repeats disagree. In the library only some 1.2% were active in any assay of this set; here they are far more common. Unless noted, no stated cut-off is given here; in the data, active means inhibition above about 4.5%; inactive means the rest.
SMILES,MsrA act,NPR2 activator,GC-A act,MsrA inhibitor,MsrA inh confirm
N#CCCSc1nc(N2CCOCC2)c2c(c1C#N)CCCC2,0,-22,-57,18*,15*
COc1ccccc1/C=N/NC(=S)Nc1cccnc1,-2,0,3,4,nt
CCOC(=O)c1c(-c2ccccc2)csc1NC(=S)NC,2,-4,-1,2,nt
N#CCCCc1cn(-c2cccc(-c3noc4c3C(=O)N(CC(=O)N3CCOCC3)CC4)c2)nn1,nt,2,5,nt,nt
O=S1(=O)c2ccc(N3CCSCC3)cc2Oc2ccccc2CN1Cc1cn(Cc2cccc(C(F)(F)F)c2)nn1,nt,0,2,nt,nt
COc1ccc(NC(=O)/C(=C\c2ccc(OC)c(OC)c2)NC(=O)c2ccco2)cc1,-6,5,-3,5.0*,4.8*
O=C1OCCN1C(=O)[C@H]1[C@H](c2ccc([N+](=O)[O-])cc2)C(c2ccc(F)cc2)=NN1c1ccccc1,-1,-1,-3,2,nt
O=C(Nc1ccc2c(c1)OCO2)c1cncc(Br)c1,-2,2,4,0,nt
O=C1C(N2CCOCC2)=C(n2nnc3ccccc32)C(=O)c2ccccc21,-6,-8,-2,71*,69*
COc1ccc(-n2c(O)cnc2Nc2nc(C)cc(C)n2)cc1OC,-3,3,-1,15*,6.5*
CC1CCN(C2=NC(=O)/C(=C/c3cccc(O)c3)S2)CC1,-2,-4,-5,4.7*,2
NC(=O)c1c(N)[nH]c(C(=O)c2ccccc2)c1-c1ccccc1Cl,nt,2,-4,1,nt
COc1cc(/C=N/NC(=O)c2ccncc2)ccc1O,-4,2,-2,4,nt
COC(=O)C1CN(Cc2ccccc2)CCS(=O)(=O)N1Cc1cn(Cc2ccc(F)cc2)nn1 (configuration not stated),nt,-2,-3,nt,nt
CCc1cc(=O)oc2c(C)c(O)c(CN3CCCCC3)cc12,0,1,12,5.4*,3
Cc1csc2ncc(C(=O)N3c4ccccc4CC3C)c(=O)n12 (configuration not stated),-14,-4,1,6.4*,2
Cc1cccc(C(=O)Nc2cc(Cl)ccc2-n2cncn2)c1[N+](=O)[O-],-5,-6,0,7.3*,4.8*
COc1ccc(/C=N/NC(=O)c2cc(=O)[nH]c3ccccc23)cc1OC,-17,-6,-4,4.7*,3
COc1cc(/C=N/N=C/c2cc(OC)c(O)c(OC)c2)cc(OC)c1O,-11,-4,-5,6.0*,5.8*
C#CCCC(=O)Nc1sc2c(c1-c1nc3ccccc3s1)CCN(C(C)C)C2,nt,-5,17,nt,nt
CCN(C(=O)CSc1nc2nc(C)cc(C)n2n1)c1ccccc1,-2,-1,4,4.8*,2
O=C(NCCN1CCCCC1)c1ccc(=O)oc1,-4,0,-5,5.1*,3
Cc1c(N=C/C=C2/N(C)c3ccccc3C2(C)C)c(=O)n(-c2ccccc2)n1C,-3,-6,1,5.7*!,2
CCCc1nc(N2CCOCC2)c(C#N)c2c1CCCC2,-11,-4,0,0,nt
CCCC1S/C(=N/N=C/c2ccco2)NC1=O (configuration not stated),-4,0,-3,4.7*,6.6*
SMILES,MsrA act,NPR2 activator,GC-A act,MsrA inhibitor,MsrA inh confirm
CCOc1ccccc1-c1cc(C(=O)N/N=C/c2ccc(O)c(OC)c2)c2ccccc2n1,-7,5,10,4.9*,2
CC(=O)Nc1cc(OC(C)=O)c2nonc2c1OC(C)=O,5,4,-5,28*,-1
COC(=O)CN1CCN(C(=O)c2csc3ccccc23)CC1,nt,-8,2,nt,nt
COc1ccc(/C=N/Nc2ccccn2)cc1O,-5,-3,-5,6.1*,3
NS(=O)(=O)c1ccc(N2N=C(c3ccccc3)CC2c2ccccc2)cc1 (configuration not stated),-6,-6,5,3,nt
O=C(CSc1nnc(-c2cccc(Cl)c2)n1Cc1ccco1)c1ccc(F)cc1,nt,9,2,nt,nt
CC1CCN(C2=NC(=O)/C(=C/c3ccccc3F)S2)CC1,-3,-2,2,5.4*,4
COc1cc(Cn2cc([C@]34C[C@H]5C(=O)N(C)CC(=O)N5[C@H]3N(S(=O)(=O)c3ccccc3)c3ccccc34)c3ccccc32)cc(OC)c1,nt,-11,-14,nt,nt
CC1(C)CC(=O)C=C(Nc2ccc(S(N)(=O)=O)cc2)C1,-7,3,2,4.9*,3
COc1ccc(-c2nnc(SCC(=O)Nc3cc(C)on3)n2C)cc1OC,-10,-6,-4,-1,nt
C=CCNC(=O)Nc1ccc2c(c1)[C@@]1(CC(=O)N(CC(C)C)C1c1ccccc1)C(=O)N2C (some centres not stated),nt,1,0,nt,nt
C/C(=N/NC(=O)CN1CCN(Cc2ccccc2Cl)CC1)c1cccc(O)c1,nt,2,-3,nt,nt
Oc1cccc(/C=N/Nc2ncnc3c2ncn3Cc2ccccc2)c1,-10,-1,-1,4.8*,5.2*
COc1cc2nn(-c3ccccc3N)nc2cc1OC,-2,-4,7,4.8*,2
O=C(NCc1ccco1)/C(=C/C=C\c1ccccc1)NC(=O)c1ccc(Br)o1,-6,-3,-8,5.0*,4
CCOC(=O)c1nnn(-c2nonc2-n2cccc2)c1CCl,-6,3,3,6.4*,5.3*
CN(C)c1ccc(C(=O)NC2CCCCN(Cc3cccc(Cl)c3)C2=O)cc1 (configuration not stated),nt,8,0,nt,nt
CC1(C)Cc2c(sc3ncnc(NNC(=S)NCc4ccccc4)c23)CO1,6,6,4,0,nt
Cc1noc(C)c1NC(=O)N(C)C[C@H]1Oc2ccc(NC(=O)NC(C)C)cc2C(=O)N([C@H](C)CO)C[C@H]1C,-13,0,0,1,nt
COc1cc(/C=N/NC(=O)c2cn(-c3cccc(C)n3)cn2)ccc1O,-6,-1,-7,4.7*,4
CCOc1cc(/C=C(/C#N)c2ccc(F)cc2)ccc1OCc1ccc(C(=O)O)o1,-10,-5,-4,6.7*,5
COc1ccc(-n2c(SCC(=O)Nc3ccc(Oc4ccccc4)cc3)nnc2-c2ccco2)cc1,nt,-2,-5,nt,nt
O=C(O)c1ccc(Nc2nc(-c3ccccc3)nc3ccccc23)cc1,-4,-2,-8,6.0*,3
COc1ccc(C2C(C#N)=C(N)Oc3c2sc2nc(C)cc(C)c32)cc1 (configuration not stated),-1,-6,4,9.2*,2
CC(=O)Nc1cc(-c2cccc(CO)c2)cn2c(-c3ccc(C(C)=O)cc3)cnc12,-3,28,0,3,nt
